Reference: PubChem BioAssay (NCI)
Compounds without any hit were thinned out: in the full panel of roughly 83,000, 20% have a hit.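 Values shown are percent growth following 48 h exposure of cells in 96-well plates to a single concentration of compound; below 10 was considered active.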 Unmarked numbers belong to inactive results. Activity calls are given as the source filed them.

Key:
Experiment in all cases: NCI-60 one-dose screen, 48 h (100 = growth as untreated, 0 = no growth, -100 = all killed)
NCI-H23 lung = conditions: 10 µM unless noted
NCI-H226 lung = conditions: 10 µM unless noted
NCI-H322M lung = conditions: 10 µM unless noted
HOP-62 NSCLC = conditions: 10 µM unless noted
HOP-92 NSCLC = conditions: 10 µM
NCI-H522 lung = conditions: 10 µM
A549/ATCC NSCLC = conditions: 10 µM unless noted
786-0 renal = conditions: 10 µM unless noted
NCI-H460 lung = conditions: 10 µM unless noted
COLO 205 colon = conditions: 10 µM unless noted

SMILES	growth (NCI-H23 lung)	growth (NCI-H226 lung)	growth (NCI-H322M lung)	growth (HOP-62 NSCLC)	growth (HOP-92 NSCLC)	growth (NCI-H522 lung)	growth (A549/ATCC NSCLC)	growth (786-0 renal)	growth (NCI-H460 lung)	growth (COLO 205 colon)
COc1ccc2cnc(N)c(C#Cc3cc(C(=O)Nc4ccc(CN5CCN(C)CC5)c(C(F)(F)F)c4)cnc3C)c2c1	52.3%	26.8%	70.3%	18.9%	20.1%	69.7%	61.5%	-50.3% (active)		
OCCN1CCCN(CCCN2c3ccccc3Sc3ccc(C(F)(F)F)cc32)CC1	68.8%	92.7%	73.6%	74.8%				65.1%	40.7%	
CCCCCCCCCCCCCCCCNC(=O)Nc1ccc(C)c(NC(=O)NCCCCCCCCCCCCCCCC)c1	111%	98.9%	108%	98%			104%	118%	103%	116%
CCN(CC)C(=O)C1(C)CCCC2(C)c3cc(OC(C)=O)ccc3CCC12 (centres undefined)	84.3%	75.8%	83.5%	94.9%				92%	90%	92%
CCCCCCCCCCC(C[N+](C)(C)C/C=C/c1ccccc1)C(O)c1ccccc1 (centres undefined)	7.14% (active)	29%	46.7%	-30.3% (active)			54.5%	-5.14% (active)	5.75% (active)	-89.2% (active)
COc1cc(C(=O)Nc2ccc(N(C)C)cc2)cc(OC)c1OC	95.4%	91%	93.4%	94.2%				96.4%	99.8%	100%
O=C(Nc1ccc(-n2cc(-c3ccncc3)c(-c3ccc(Cl)c(O)c3)n2)cc1)c1cc(C(F)(F)F)cc(C(F)(F)F)c1	63.8%	94.3%	116%	53.9%			52.2%	38.4%	36.7%	70.1%
COc1cc(OC)c(/C=C/c2ccc3ccccc3[n+]2C)c(OC)c1	1.71% (active)	26.2%	17.7%	28.4%				18.5%	1.55% (active)	-51.5% (active)
CCCCCCCCC(=O)Nc1ccc(O)cc1	92.3%	104%	88.1%	99.3%				95.9%	105%	94.9%
C[n+]1c2ccccc2c(Nc2ccc(NS(=O)(=O)CCCCN=C(N)N)cc2)c2ccc(N)cc21	26%	41%	71.4%	32.2%				44.1%	10.9%	50.4%
OCCN1CCN(CC/C=C2/c3ccccc3Sc3ccc(C(F)(F)F)cc32)CC1	72.3%	91%	72.6%	75.9%				71.2%	82.7%	1.04% (active)
COC(=O)C1CC(=O)N(C(=O)Nc2ccc(Cl)cc2Cl)C1 (centres undefined)	98.8%	94.6%	108%	85.5%	83.1%	80.3%	96.3%	92.4%		
CNc1nc2ncn(C)c2c(=O)[nH]1	105%	98.5%	88.2%	96.5%				103%	103%	94.5%
O=C(Nc1cccc(Cn2c(=O)[nH]c3ccc(Oc4ncccn4)cc3c2=O)c1)c1cc(Cl)cc(Cl)c1	74.1%	44.2%	57.7%	71.6%	44.1%	49.3%	56%	72.6%		
CC(C)C(=O)c1ccc(Cl)s1	103%	93.2%	91.5%	98.1%				102%	105%	109%
CCN(CC)CCNc1ncnc2c1cnn2-c1ccc(Cl)cc1	76.5%	100%	92.8%	114%				106%	85%	15.9%
CC(C)(C)c1cc(C[P+](c2ccc(Cl)cc2)(c2ccc(Cl)cc2)c2ccc(Cl)cc2)cc(C(C)(C)C)c1O	86.5%	90.6%	86.1%	98.9%				99.1%	94.9%	50.4%
O=C(CBr)OCc1ccc([N+](=O)[O-])o1	97.2%	104%	132%	96.8%			100%		91.6%	100%

SMILES	growth (NCI-H23 lung)	growth (NCI-H226 lung)	growth (NCI-H322M lung)	growth (HOP-62 NSCLC)	growth (HOP-92 NSCLC)	growth (NCI-H522 lung)	growth (A549/ATCC NSCLC)	growth (786-0 renal)	growth (NCI-H460 lung)	growth (COLO 205 colon)
C/C=C(/C)C(=O)OC1C=C(CO)C(=O)C(OC(=O)C2(C)OC2C)C1C(C)C (centres undefined)	-63.1% (active)	-36.4% (active)	-3.37% (active)	0.921% (active)	-35.1% (active)	-79.5% (active)	-23.5% (active)	-89.7% (active)		
CC(O)CN(CCO)CCN(CCO)CC(C)O (centres undefined)	111%	99.3%	103%	110%			102%	94.6%	109%	115%
CCC(C)(CC)c1ccc(O)c(C)c1	98.9%	98%	94.4%	101%				94.8%	105%	105%
CC(=O)N1CCN(CCNC(=O)n2cc(-c3ccncc3)c(-c3cc(O)cc(Cl)c3)n2)CC1	99.7%	102%	106%	94.2%			102%	67.8%	89%	86.8%
Br/C(=N\Nc1nn[nH]n1)c1ccccc1	98.9%	90.6%	96.3%	98%				92.2%	105%	104%
COc1ccc(Nc2c3ccccc3nc3ccccc23)cc1	36.1%	6.97% (active)	43.3%	33.7%				43.6%	9.36% (active)	20.1%
N#Cc1ccc(OCc2nc(N)nc(N)c2-c2ccc(Cl)c(Cl)c2)cc1	36.3%	45.8%	40.6%	9.96% (active)			7.74% (active)	25.8%	14.1%	45.5%
CCCCCCCCCC[N+](C)(C)N	104%	92.3%	97.7%	95.8%			97.6%	81.9%	111%	100%
O=C(NC(=S)NNC(=S)NNc1ccccc1)c1ccccc1	25.9%	40.6%	68.2%	43%				67.7%	13.2%	81%
CCN(CC)CCOC(=O)c1cccnc1	95.8%	90.3%	100%	94.6%				99.8%	101%	119%
C=CC1CN2CCC1CC2C(O)c1ccnc2ccc(OC)cc12 (centres undefined)	98.3%	91.9%	94.4%	79.8%			97.3%	92%	98.5%	106%
CCOc1ccc(Br)cc1/C=C(\C#N)c1ccc([N+](=O)[O-])cc1	87.6%	81.2%	77.4%	22.1%				86.3%	82.2%	97.2%
CC[n+]1c(C)ccc2cc(C)ccc21	96%	93.6%	111%	97.5%			75.3%		110%	101%
CN1CCN(Cc2ccc(NC(=O)c3ccc(C#Cc4c(N)ncc5ccc(F)cc45)cc3)cc2C(F)(F)F)CC1	-80.4% (active)	55.1%	-49% (active)	-39.2% (active)	-2% (active)	-85.2% (active)	-49.1% (active)	-56.6% (active)		
Cc1ccc(C(=O)C(Br)C(Br)c2ccccc2)cc1 (centres undefined)	114%	92.8%	95%	115%				99.4%	101%	52.8%
CCOc1ccc(N(C)c2ccc(/C=C/C3=[N+](C)c4ccccc4C3(C)C)cc2)cc1	4.67% (active)	54.2%	57%	12.3%			9.51% (active)	2.71% (active)	-50% (active)	-77% (active)
COc1cc2c(c(OC)c1OC)C(=O)CC(c1cccc(C(=O)Nc3cccc(Br)c3)c1)O2 (centres undefined)	97%	85.1%	81.5%	86%	55.3%	51.7%	77.9%	84%		
